Measurements: PubChem BioAssay AID1259421 (Broad Institute, 2018)
Where “and” joins values, the source holds several entries; their conditions need not be identical. Equal entries are not always repeated. The campaign covered roughly 6,400 compounds. About 610 (9.5%) were called active. No stated cut-off is given here; in the data, active means activity change below about -70%; inconclusive means no clear call, values can overlap the other calls; inactive means above that. For the sample, actives were picked, then their nearest neighbours and some compounds at random. Some compounds were tested as several samples or in several runs, with calls that do not always agree. Where a SMILES comes first, the peptide text is derived from it. The star is where a group is joined. PhAc = O=C(Cc1ccccc1)*

assay: Toxoplasma gondii ME49Luc growth in HeLa cells, luciferase, no IFN-y, primary screen (AID 1259421); conditions: T. gondii ME49Luc in HeLa, 72 h, stronger effect = lower value, concentration not given here

| SMILES | activity change, negative = inhibition |
| --- | --- |
| C#C[C@]1(O)CCC2C3CCC4=CC(=O)CC[C@@H]4C3CC[C@@]21C (stereo partly specified) | -91% (active) |
| N#Cc1ccc(NCCNCC(=O)N2CCC[C@H]2C#N)nc1 | -0.604% (inactive) |
| C/C=C1\NC(=O)[C@H]2CSSCCC=C[C@H](CC(=O)N[C@H](C(C)C)C(=O)N2)OC(=O)[C@H](C(C)C)NC1=O | -80.8% (active) |
| Nc1[nH]nc2nnc(-c3c(-c4ccccc4)nn4ccccc34)cc12 | -19.2% (inactive) |
| CC(C)CCNc1ncccc1C(=O)N1CCN(Cc2ccccc2)CC1 | 7.68% (inactive) |
| CCc1nc(N)nc(N)c1-c1ccc(Cl)cc1 | -89.2% (active) and -80% (active) |
| Cc1onc(-c2ccccc2)c1C(=O)N[C@@H]1C(=O)N2[C@@H](C(=O)O)C(C)(C)S[C@@H]12 | 3.42% (inactive) |
| COC(=O)C1=C(C)NC(C)=C(C(=O)O[C@H]2CCN(Cc3ccccc3)C2)[C@H]1c1cccc([N+](=O)[O-])c1 | 0.473% (inactive) |
| CC1(C)C(=O)C=C[C@@]2(C)C1C=C[C@]1(C)C2CC[C@@]2(C)[C@H](c3ccoc3)OC(=O)[C@H]3O[C@]321 (stereo partly specified) | -89.3% (active) |
| CCCCCCCCCCCCCCCCCC(=O)OCC(O)CO (stereo unspecified) | 5.64% (inactive) |
| CC(C)(Oc1ccc(Cl)cc1)C(=O)N1CSCC1C(=O)O (stereo unspecified) | 19% (inactive) |
| CCCCCCCCCCC(CO)CCCCCCCC (stereo unspecified) | 7.89% (inactive) |
| CCCCCCCC(=O)O | 9.6% (inactive) and 5.48% (inactive) |
| C[N+]1(C)[C@@H]2CC(OC(=O)[C@H](CO)c3ccccc3)C[C@H]1[C@@H]1O[C@@H]12 (stereo partly specified) | 10.8% (inactive) |
| CCCCCCOc1nsnc1C1=CCCN(C)C1 | -26.8% (inactive) |
| CCOC(=O)CNC(=O)[C@@H]1CCCN1C(=O)Cc1ccccc1 (PhAc-Pro-Gly-OEt) | 13.8% (inactive) |
| Nc1nnnn1-c1ccccc1 | 6.66% (inactive) |
| CN[C@@H](C)[C@H]1[C@H](O)C[C@@]2(C)[C@@H]3CC[C@H]4C(C)(C)[C@@H](NC)CC[C@@]45C[C@@]35CC[C@]12C | 6.16% (inactive) |
| CO[C@H]1C[C@H](O[C@H]2[C@H](C)[C@@H](OC3O[C@H](C)C[C@H](N(C)C)[C@H]3OC(C)=O)[C@@H](C)C[C@]3(CO3)C(=O)[C@H](C)[C@@H](OC(C)=O)[C@@H](C)[C@@H](C)OC(=O)[C@@H]2C)O[C@@H](C)[C@@H]1OC(C)=O (stereo partly specified) | 5.2% (inactive) |
| O=C(O)CC(S)C(=O)O (stereo unspecified) | 11.1% (inactive) |
| Clc1ccccc1C(c1ccccc1)(c1ccccc1)n1ccnc1 | -38.2% (inactive) and -91% (active) |
| COc1ccc2c(c1)OCC(Cc1ccc(OC)c(OC(C)=O)c1)C2=O (stereo unspecified) | -72% (active) |
| COc1ccc(CCN(C)CCc2ccc(OC)c(OC)c2)cc1OC | 7.34% (inactive) and -3.3% (inactive) |
| CCCCCCCCCCCCCC[C@@H](O)[C@@H](O)[C@@H](N)CO | 24.8% (inactive) |

| SMILES | activity change, negative = inhibition |
| --- | --- |
| CC1CC2C3CCC4=CC(=O)C=CC4(C)C3(F)C(O)CC2(C)C1(O)C(=O)CO (stereo unspecified) | -10.3% (inactive) |
| O=c1cc(O)c(Cl)c[nH]1 | 4.32% (inactive) |
| C[C@]12C=CC(=O)C=C1CCC1C2[C@@H](O)C[C@@]2(C)C1CC[C@]2(O)C(=O)COC(=O)CCC(=O)O (stereo partly specified) | -10.6% (inactive) and -6.45% (inactive) |
| O=C1CC2(CCCC2)CC(=O)N1CCCCNCC1COc2ccccc2O1 (stereo unspecified) | 21% (inactive) and 7.16% (inactive) |
| CCOC(=O)C1=C(C)NC(C)=C(C(=O)OC)C1c1cccc([N+](=O)[O-])c1 (stereo unspecified) | 3.95% (inactive) and 4.34% (inactive) |
| Cc1oc2nc3c(c(NC(=O)CN4CCCC4=O)c2c1C)CCCC3 | 1.4% (inactive) |
| CNC(=O)c1cc(COc2nnc(Nc3ccc(Cl)cc3)c3ccoc23)ccn1 | -9.12% (inactive) |
| CC(C)=CCC[C@](C)(O)[C@H]1CC[C@]2(C)[C@@H]1[C@H](O)C[C@@H]1[C@@]3(C)CC[C@H](O)C(C)(C)[C@@H]3CC[C@]12C | 27.9% (inactive) |
| CON=C1C[C@]2(C[C@@H]3C[C@@H](C/C=C(\C)C[C@@H](C)/C=C/C=C4\CO[C@@H]5[C@H](O)C(C)=C[C@@H](C(=O)O3)[C@]45O)O2)O[C@H](/C(C)=C/C(C)C)[C@H]1C | -67.7% (inactive) |
| C=C[C@]1(C)C[C@@H](OC(=O)CSC(C)(C)CNC(=O)[C@H](N)C(C)C)[C@@]2(C)[C@H](C)CC[C@]3(CCC(=O)[C@H]32)[C@@H](C)[C@@H]1O | -20.2% (inactive) |
| NC(=O)c1ccc([N+](=O)[O-])cc1Cl | 17.4% (inactive) and 18.6% (inactive) |
| O=c1[nH]nc2c3c(cccc13)NC(CN1Cc3ccccc3C1)=N2 | 12.4% (inactive) |
| CCC(=O)N1CCN(c2ccc(-n3c(=O)ccc4cnc5ccc(-c6cnc7ccccc7c6)cc5c43)cc2C(F)(F)F)CC1 | -56% (inactive) |
| COc1cc2ncnc(Nc3ccc(O)c(Br)c3)c2cc1OC | -58.4% (inactive) |
| CN(C)/N=N/c1nc[nH]c1C(N)=O | -84.8% (active) and -88.3% (active) and -94.9% (active) |
| NC(Cc1ccc(F)cc1)C(=O)O (stereo unspecified) | 2.32% (inactive) |
| O[n+]1ccccc1[S-].O[n+]1ccccc1[S-].[Zn+2] | -66.7% (inactive) |
| Cc1cc(/C=C/C#N)cc(C)c1Nc1ccnc(Nc2ccc(C#N)cc2)n1 | 17.7% (inactive) |
| C/C(=C\c1csc(C)n1)[C@@H]1C[C@@H]2O[C@]2(C)CCC[C@H](C)[C@H](O)[C@@H](C)C(=O)C(C)(C)[C@@H](O)CC(=O)N1 | -94.8% (active) |
| Cc1cc(Nc2ccc(NC(=O)c3ccc(Nc4ccnc5ccccc45)cc3)cc2)nc(N)n1 | -89.9% (active) |
| Oc1c(Cl)cc(Cl)c2cccnc12 | -83.9% (active) and -88% (active) and -90% (active) |
| COC(=O)c1cc(S(C)(=O)=O)ccc1OC | 9.8% (inactive) |
| CCCCCCn1c(=O)c2c(ncn2C)n(C)c1=O | 11.4% (inactive) |
| CC(=O)NCCc1c(Cc2ccccc2)[nH]c2ccccc12 | -2.39% (inactive) |

| SMILES | activity change, negative = inhibition |
| --- | --- |
| CCCC(CCC)C(=O)OC1C[C@H]2CC[C@@H](C1)[N+]2(C)C (stereo partly specified) | 9.62% (inactive) |
| CN1CCc2nc(C(=O)N[C@H]3C[C@H](C(=O)N(C)C)CC[C@@H]3NC(=O)C(=O)Nc3ccc(Cl)cn3)sc2C1 | 9.11% (inactive) |
| CC(C)n1cnc2c(NCc3ccccc3)nc(NCCCO)nc21 | 0.139% (inactive) |
| O=C(/C=C/c1ccc(O)c(O)c1)OC(Cc1ccc(O)c(O)c1)C(=O)O (stereo unspecified) | 2.52% (inactive) |
| Nc1c2c(nc3ccccc13)CCCC2O (stereo unspecified) | 8.95% (inactive) |
| C[C@H]1CC[C@@]2(OC1)O[C@H]1C[C@H]3[C@@H]4CC[C@@H]5C[C@@H](O)CC[C@]5(C)[C@H]4CC[C@]3(C)[C@H]1[C@@H]2C | 10.8% (inactive) |
| CCC(=O)O[C@@]1(C(=O)CCl)[C@@H](C)C[C@H]2[C@@H]3C[C@H](F)C4=CC(=O)C=C[C@]4(C)[C@]3(F)[C@H](O)C[C@@]21C | 6.07% (inactive) |
| OCC1OC(O)C(F)C(O)C1O (stereo unspecified) | 8.12% (inactive) |
| Cc1nnc(SCC2=C(C(=O)O)N3C(=O)[C@@H](N)[C@H]3SC2)s1 | 2.53% (inactive) |
| CCOC(=O)NCC(Cc1ccc(OCCc2nc(-c3ccccc3)oc2C)cc1)N/C(C)=C/C(=O)c1ccc(C(F)(F)F)cc1 (stereo unspecified) | -49.9% (inactive) |
| CC(=O)O[C@H]1C[C@@H](OC(C)=O)C(C)(C)C2C[C@@H](OC(C)=O)[C@]3(C)C(CC[C@@]4(C)[C@H](c5ccoc5)OC(=O)[C@H]5O[C@]543)[C@]21C (stereo partly specified) | 0.452% (inactive) |
| CO[C@@]12[C@@H]3NC3CN1C1=C(C(=O)C(N)=C(C)C1=O)[C@@H]2COC(N)=O (stereo partly specified) | -81.9% (active) and -22.7% (inactive) |
| CN1C2CC[C@@H]1CC(OC(=O)[C@H](CO)c1ccccc1)C2 (stereo partly specified) | 5% (inactive) |
| CCCCCCCC/C=C/C(=O)O | 1.14% (inactive) |
| CN1CCc2cc3c(cc2C(=O)Cc2ccc4c(c2C1)OCO4)OCO3 | 7.67% (inactive) |
| CC(=O)OCC(=O)[C@H]1CCC2C3CCC4=CC(=O)CC[C@]4(C)C3CC[C@@]21C (stereo partly specified) | 0.487% (inactive) |
| Cc1c(C)c2c(c(C)c1OC(=O)CCC(=O)O)CC[C@@](C)(CCC[C@H](C)CCC[C@H](C)CCCC(C)C)O2 | 19.4% (inactive) |
| C[C@H](O[C@H]1OCCN(Cc2n[nH]c(=O)[nH]2)[C@H]1c1ccc(F)cc1)c1cc(C(F)(F)F)cc(C(F)(F)F)c1 | 3.24% (inactive) |
| C#C[C@]1(O)CC[C@H]2[C@@H]3CCC4=CC(=O)CC[C@@H]4C3CC[C@@]21CC (stereo partly specified) | -83.6% (active) |
| Clc1ccc(C(Cn2ccnc2)OCc2ccc(Sc3ccccc3)cc2)c(Cl)c1 (stereo unspecified) | -73.4% (active) |
| O=C1[C@@H]2[C@H]3CC[C@H](C3)[C@@H]2C(=O)N1CCCCN1CCN(c2ncccn2)CC1 | 8.23% (inactive) |
| CC[C@]1(O)CC2CN(CCc3c([nH]c4ccccc34)[C@@](C(=O)OC)(c3cc4c(cc3OC)N(C=O)[C@H]3[C@@](O)(C(=O)OC)[C@H](OC(C)=O)[C@]5(CC)C=CCN6CC[C@]43[C@@H]65)C2)C1 (stereo partly specified) | -76.5% (active) |
| N#C/C(=C/c1ccc(O)c(O)c1)C(=O)NCCCc1ccccc1 | -10.8% (inactive) |
